Screening results deposited in PubChem BioAssay by Broad Institute.
Wnt bcat act – Wnt/beta-catenin pathway activation | AID 743398 | hit rate 1.2% among 300,000 | Wnt/beta-catenin reporter cell assay, activator, plate reader | activation, % at 9.35 µM; in the data active = activation above about 30%, passing the limit was not always enough; inconclusive = no clear call, values can overlap the other calls
miR-122 sensor – miR-122 inhibition in Huh7 cells; Huh7 miR-122 Renilla luciferase sensor, 48 h; neutral wells = 0, positive control = 100; activation (reporter increase), % at 12.5 µM; hit rate 0.3% among 340,000; AID 602342;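 active = mean replicate activation score at least 90 and every replicate individually at or above 90; inconclusive = only one of the two criteria met; inactive = neither criterion met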;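 note: higher luciferase means less miR-122 activity so hits act as miR-122 inhibitors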
Env fusion inh – blocks HIV Env-driven cell-cell fusion; inhibition, % at 12.3 µM; hit rate 1.1% among 360,000; HeLa-JRFL Env/CEM21 cell fusion, luciferase;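 active = mean replicate inhibition score of at least 50 and every replicate individually at or above 50; inconclusive = only one of the two criteria met; inactive = mean below 50 and not all replicates reaching 50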
MITF TRPM1 HTS – activators of MITF-driven TRPM1 promoter activity in SK-MEL-5 cells; SK-MEL-5 TRPM1-promoter luciferase, 24 h; % of positive control, neutral wells = 0; activation, % at 12.5 µM; hit rate 0.75% among 300,000;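 active = mean activation of at least 80% with every replicate also reaching 80%; inconclusive = mean reaches 80% but some replicate falls short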
esBAF inh – blocks esBAF chromatin remodeling in mouse ES cells. Bmi1-luciferase knock-in reporter, 24 h; 100% = twice the neutral-well signal. reporter increase, % at 12.5 µM. hit rate 2% among 350,000; in the data active = activation above about 40%; inconclusive = no clear call, values can overlap the other calls;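 note: a rise in the Bmi1 reporter signal indicates esBAF inhibition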
A number is an active result; . = inactive; ? = inconclusive; / = no result shown. Compounds with a hit are over-represented: about 3.4% of the library has one in this group of screens.

SMILES	Wnt bcat act	miR-122 sensor	Env fusion inh	MITF TRPM1 HTS	esBAF inh
CCOc1ccc(N/C(SCc2cccc([N+](=O)[O-])c2)=C(/C#N)C(N)=O)cc1	.	/	.	.	/
COc1ccc(-c2nc(N)nc(N)n2)c(O)c1	.	.	.	.	47.9
CCCOc1ccc(/C(O)=C2/C(=O)C(=O)N(CCCn3ccnc3)C2c2cccs2)cc1 (centres undefined)	.	/	.	.	/
Cc1nc2ccc(-c3nc4cc(N)ccc4o3)cc2[nH]1	33	.	.	.	.
O=C(Nc1ccccc1)c1cc2ccccc2s1	.	/	.	.	45
O=C(O)CCNc1ccc(NCCC(=O)O)c2c1C(=O)c1ccccc1C2=O	.	/	.	.	/
CCc1ccc(NC(=O)CSc2nncn2-c2cccnc2)cc1	.	.	.	94	?
CCCN(C)C[C@H]1OCCCC[C@H](C)Oc2ccc(NS(=O)(=O)c3ccc(F)cc3)cc2C(=O)N([C@H](C)CO)C[C@H]1C	/	.	.	/	.
Cc1cc(OCc2cc(C(=O)N3CCCCCC3)no2)cc(C)c1Cl	35	/	.	?	48
Cc1nc2c(OCc3ccc(C(F)(F)F)cc3)cccn2c1N(C)C(=O)CCC1CCCC1	.	.	61	/	.
COc1ccc(Cn2nnnc2C(c2cc3cc(C)ccc3[nH]c2=O)N2CCOCC2)cc1 (centres undefined)	/	.	67	.	.
CCOC(=O)c1ccc(NC(=O)c2ccc(CN3CCc4ccccc4C3)cc2)cc1	.	/	58	/	.
CCC(=O)N1[C@@H](CO)[C@@H](c2ccccc2)[C@@H]1CN(CC)C(=O)NC1CCCC1	/	.	/	/	.
O=C(Nc1ccc(N2CCCCC2)cc1)c1cncc(Br)c1	39.3	.	.	127.8	.
NC(=O)c1ccccc1NC(=O)c1ccc2c(c1)OCO2	42	/	.	/	.
O=C(Nc1ccc(Cl)cc1)N1CCC(c2ccccc2)C1 (centres undefined)	55.8	/	.	115.8	/
O=C(N/N=C/c1cccc(OCc2ccccc2)c1)c1cccs1	38.6	.	.	/	46.2
Cc1nc(Nc2ccccc2)sc1C(=O)Nc1ccccc1	.	/	.	.	/
Fc1ccccc1-c1nc(-c2ccc(-c3nn[nH]n3)cc2)no1	39	.	.	.	.
CN(C)CC#Cc1ccc([C@H]2[C@H](CO)N3CCCCN(C(=O)C4CCCC4)C[C@@H]23)cc1	/	.	/	/	/
COc1ccc(N(C(=O)c2ccco2)C(C(=O)NC2CCCC2)c2ccc(OC)c(OC)c2)cc1 (centres undefined)	.	.	55	.	.
COc1ccccc1-c1c(-c2ccc(O)cc2O)n[nH]c1C(F)(F)F	.	.	93	.	.
CO[C@H]1CN(C)C(=O)c2cc(NC(C)=O)ccc2OC[C@@H](C)N(C(=O)C2CC2)C[C@H]1C	/	.	.	/	.
Cc1cnc(C(=O)Nc2nnc(C)s2)cn1	.	.	.	.	/
Cc1ccccc1NC(=O)c1ccc2ccccc2c1	.	/	.	.	45
SMILES	Wnt bcat act	miR-122 sensor	Env fusion inh	MITF TRPM1 HTS	esBAF inh
CCCC1=NN2C(=N)/C(=C\c3cc(C)n(Cc4ccccc4)c3C)C(=O)N=C2S1	.	.	.	/	/
CCCCc1nc2cc(C(=O)N3CCCCC3C(=O)OC)ccc2o1 (centres undefined)	.	.	.	.	64
Cc1ccc(S(=O)(=O)NCC[C@H]2CC[C@H](NS(=O)(=O)c3ccccc3Cl)[C@@H](CO)O2)cc1	/	/	.	/	.
COc1ccc(CCNC(C)=O)cc1	/	.	/	.	.
C[C@H](CO)N1C[C@H](C)[C@H](CN(C)C(=O)CN2CCOCC2)Oc2ncc(C3=CCCCC3)cc2C1=O	/	/	.	/	.
COc1ccc(NC(=O)N(C)C[C@H]2Oc3ccc(NS(=O)(=O)c4ccc(F)cc4)cc3CC(=O)N([C@@H](C)CO)C[C@@H]2C)cc1	/	.	.	/	.
Cc1cccc(N=NC(=S)NNc2cccc(C)c2)c1	.	.	.	.	52
CCn1c(C)cc(O)c(C(=O)Nc2cccc(Cl)c2)c1=O	.	.	.	.	.
Cc1ccc(NC(=O)c2cc(=O)[nH]c3ccccc23)cc1	.	.	.	.	.
COc1ccc(-c2cc3ncc(-c4ccccc4)c(N)n3n2)cc1	.	/	.	147	/
O=C(CN1CCOCC1)N/N=C/c1cc2ccccc2nc1Cl	/	.	/	.	/
COc1ccc2c3c([nH]c2c1)[C@H](CO)N(C(=O)NC(C)C)CC31CCN(C(=O)NC(C)C)CC1	/	/	.	/	/
CC(C)(C)C(=O)NC(=S)Nc1ccc(C(F)(F)F)cc1	43	.	.	.	.
Cc1noc(C)c1NC(=O)N(C)C[C@H]1Oc2ccc(NS(=O)(=O)c3c(C)noc3C)cc2CC(=O)N([C@@H](C)CO)C[C@@H]1C	/	.	.	/	.
COc1ccc(C2=C(CN(C)C)C(c3ccccc3)c3ccccc3O2)cc1 (centres undefined)	/	.	/	.	71
CN1C(=O)c2cc(NC(=O)c3ccccc3)ccc2OC[C@H]2O[C@H](CC(=O)O)CC[C@H]21	/	.	.	/	.
COc1ccc(-c2nc(SCC(=O)Nc3cc(C)on3)n[nH]2)cc1	/	.	/	.	.
C/C(=N/Nc1ccc([N+](=O)[O-])cc1)c1c[nH]c2ccccc12	.	.	.	/	58
O=[N+]([O-])c1ccc(Sc2n[nH]c(-c3ccccc3)n2)nc1	.	.	.	/	51
C[C@@H]1CN([C@@H](C)CO)C(=O)Cc2cc(NC(=O)CCC(F)(F)F)ccc2O[C@H]1CN(C)C(=O)Nc1cccc2ccccc12	/	.	.	/	.
CCCN1[C@@H]2Cn3c(ccc(-c4ccccc4F)c3=O)[C@H]1[C@@H](C(=O)NCC)[C@@H]2CO	/	.	/	/	.
